Source: PubChem
This is a sample that favours compounds with a hit; in the whole collection about 8% have one here.
KB-V1 cytotox: qHTS assay for MDR1-selective chemotherapeutics: Primary screen using the drug-selected MDR subline cells KB-V1; 400,000 compounds, 3.4% hits; Potency, µM (titrated, usually from 46.1 µM), hits mostly cytotoxic; AID 1347076, 2019; KB-V1 MDR cells viability, CellTiter-Glo, 72 h; also: % is scaled to controls: 0 for no effect and ±100 for the full control effect; nearly all actives have a fitted effect of over 60% in size
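Compound-treated KB-V1 multidrug-resistant cells, 72 h, 37 degrees C; viability by CellTiter-Glo. Fitted qHTS curves give the values.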
HT1080 IDH1KD tx: qHTS for induction of synthetic lethality in tumor cells producing 2HG: qHTS for the HT-1080-IDH1KD cell line; HT-1080 IDH1 knockdown viability, ATP luminescence, 48 h; Potency, µM (top dose mostly 46.1 µM), for inactives: at the highest dose activity, negative = toxicity, usual class: cytotoxic; 360,000 compounds, 2% hits;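 also: 0% = DMSO wells and -100% = cell-free medium wells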
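Luminescent ATP read-out (CellTiter-Glo, 10 min at room temperature) after 48 h compound exposure at 37 °C gave viability of IDH1-knockdown HT-1080 cells. Activity was normalised to DMSO and cell-free wells, then fitted as concentration-response curves.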
KB-3-1 cytotox: qHTS assay for MDR1-selective chemotherapeutics: Primary screen using the parental adenocarcinoma cell KB-3-1 | 400,000 compounds, 1.4% hits | Potency, µM (top dose mostly 46.1 µM), actives largely listed as cytotoxic | KB-3-1 viability, CellTiter-Glo ATP luminescence, 72 h; also: % is scaled to controls: 0 for no effect and ±100 for the full control effect; nearly all actives have a fitted effect of over 60% in size
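72 h, 37 °C compound treatment of KB-3-1 parental cells; CellTiter-Glo added, 10 min, luminescence read. Data corrected against DMSO-only plates and normalized before curve fitting.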
MCF10A rereplic: A quantitative high throughput screen for small molecules that induce DNA re-replication in MCF 10a normal breast cells. MCF 10A DNA re-replication, Hoechst nuclear intensity, 48 h. Potency, µM (highest dose often 46.1 µM), without a hit: at the highest dose activity, positive = re-replication, most hits filed as activators. 350,000 compounds, 2.9% hits; also: % of control where 0% means no effect; nearly all actives have a fitted effect of over 50% in size
SW480 rereplic: A quantitative high throughput screen for small molecules that induce DNA re-replication in SW480 colon adenocarcinoma cells | 340,000 compounds, 1.8% hits | SW480 DNA re-replication, Hoechst DNA content imaging, 48 h | Potency, µM (top dose mostly 46.1 µM), inactives show at the top dose re-replication activation, most hits filed as activators; also: % of control where 0% means no effect; nearly all actives have a fitted effect of over 55% in size
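Per well, 250 cells were exposed to pinned compound for 48 hr. Nuclear DNA was visualised with Hoechst (40 min, 37 C) and total object intensity recorded by fluorescence scanning.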
HT1080-NT tox: qHTS for induction of synthetic lethality in tumor cells producing 2HG: qHTS for the HT-1080-NT fibrosarcoma cell line | HT-1080-NT fibrosarcoma viability, CellTiter-Glo ATP luminescence, 48 h | Potency, µM (top dose mostly 46.1 µM), for inactives: at the highest dose activity, negative = less viability, hits mostly cytotoxic | 360,000 compounds, 1.6% hits | AID 686970, 2013;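 also: NT is the 2HG producing partner of a matched IDH1 knockdown line; 0% = DMSO-treated cells and -100% = media-only wells without cells; nearly all actives have a fitted effect of over 55% in size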
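A 48-hour cytotoxicity screen used HT-1080-NT cells plated 2 hours before compound delivery. ATP-based CellTiter-Glo luminescence measured viability, normalized to DMSO and no-cell controls.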
* = called active by the depositor; i = inactive; u = inconclusive; x = no result shown; [ ] = dose if it differs, or a comment. Calls follow the shape of the dose curve; as a rule, active = well fitted curve in the direction sought with a large enough effect; inconclusive = small, poorly fitted or top-dose-only effect, or another doubt; inactive = no such curve, though single readings can be large; an effect the other way counts as inactive or inconclusive. Potency is read from the fitted curve at half-maximal effect.

SMILES	KB-V1 cytotox	HT1080 IDH1KD tx	KB-3-1 cytotox	MCF10A rereplic	SW480 rereplic	HT1080-NT tox
C=CC[C@@H](CC(=O)N[C@@H](CO)Cc1ccccc1)C(=O)N[C@H](COC(=O)[C@@H](CC=C)CC(=O)OC(C)(C)C)Cc1c[nH]c2ccccc12	i	u	i	16µM*	u	u
O=C(c1ccccc1)c1nn(-c2ccccc2)c2nnc(Cc3ccccc3)c(=O)n12	u	-25%	u	23µM*	18µM*	-3%
Cc1cccc(C)c1OCC(=O)Nc1ccc2c(c1)OCCO2	u	-7%	23µM*	15µM*	80%	-11%
COc1ccc(NC(=O)CCC(=O)Nc2cc(OC)c(NC(=O)c3cccs3)cc2OC)cc1	i	23%	i	-2%	-3%	11%
CC(C)C1C(=O)N(Cc2cn(CCC3OCCCO3)nn2)CCS(=O)(=O)N1Cc1ccc(-c2ccncc2)cc1 (configuration not stated)	i	-6%	16µM*	x	x	-2%
COc1cc(CCC(=O)OCC(=O)Nc2ccc(C(N)=O)cc2)cc(OC)c1OC	i	2%	i	-4%	-4%	5%
O=C(O)c1ccccc1-c1c2cc(Br)c(=O)c(Br)c-2oc2c(Br)c(O)c(Br)cc12	x	x	x	-10%	-6%	x
Cc1ccc(-c2csc(=Nc3ccccc3)n2Cc2ccc3c(c2)OCO3)cc1	i	x	i	x	x	x
O=C(CSc1nc(-c2ccccc2)c(-c2ccccc2)[nH]1)NCCN1C(=O)CSC1=O	u	6.5µM*	3.7µM*	u	u	4.6µM*
COc1ccc(-c2cc(C(F)(F)F)n3ncc(C(=O)N(C)Cc4ccccc4)c3n2)cc1	i	u	i	u	23µM*	-11%
Cc1ccc(S(=O)(=O)N2CCCC2)cc1C(=O)N1CCC(C)CC1	u	1%	i	2%	-31%	0%
Cn1c2ccccc2c(=O)c2ccc(C#Cc3ccccn3)cc21	i	12%	i	u	6%	-1%
CC(=O)Nc1cc2c(cc1[N+](=O)[O-])-c1ccccc1C2=NO	i	u	u	-1%	0%	4%
Cc1cc(C)c2sc(N(CCCN(C)C)C(=O)c3ccc(Br)s3)nc2c1	i	u	i	u	u	23µM*
CC(C)(C)c1ccc(CSc2nnc(-c3ccccn3)n2Cc2ccco2)cc1	i	u	u	16µM*	u	u
CCOC(=O)C1=C(C)NC(C)=C(C(=O)OCC)C1C(=O)OCC(=O)N(C)Cc1ccccc1	i	-4%	i	-1%	0%	-3%
CCn1c(SCC(=O)NNC(=O)c2ccc(C)cc2)nnc1-c1ccco1	i	6%	i	2%	-8%	2%
COc1cc(OC)c(/C=C/c2ccc3ccccc3n2)c(OC)c1	i	x	0.52µM*	x	x	x
Cc1cc(NC(=O)c2ccc(Cl)cc2)n(CCOC(=O)c2ccc(Cl)cc2)n1	u	-24%	i	4%	1%	-23%
O=C(CN1C(=O)/C(=C\c2ccc(F)cc2)Oc2ccccc21)N1CCN(c2ccccn2)CC1	7.3µM*	1%	i	0%	-3%	4%
CCOc1ccc(-c2nnc3n2N=C(c2ccc(OC)cc2)CS3)cc1	i	0%	i	12%	2%	5%
COc1ccc(OC)c(NC(=O)C(CCSC)NS(=O)(=O)c2cccs2)c1 (configuration not stated)	i	-4%	i	11%	-3%	-10%
Cc1noc(C)c1S(=O)(=O)Nc1ccc2c(c1)C(=O)N([C@H](C)CO)C[C@H](C)[C@@H](CN(C)Cc1ccc(C(=O)O)cc1)O2	i	0%	i	-2%	-33%	11%
Cc1ccc(C(=O)N2CCc3ccccc32)o1	u	-23%	u	0%	3%	-14%
COc1ccc(/C=N/NC(=O)c2ccc(OC)c(OC)c2)cc1COc1c(F)c(F)c(F)c(F)c1F	i	u	i	6%	-5%	-3%
SMILES	KB-V1 cytotox	HT1080 IDH1KD tx	KB-3-1 cytotox	MCF10A rereplic	SW480 rereplic	HT1080-NT tox
O=C(NC(=S)N1CCN(c2ccc([N+](=O)[O-])cc2Cl)CC1)c1ccco1	21µM*	0%	i	-2%	22%	5%
Cc1ccc(Nc2nc(-c3sc(C)nc3C)cs2)cc1	1.8µM*	1.8µM*	2.3µM*	u	2.1µM*	1.5µM*
CCOc1ccc(NC(=O)Cn2nc(-c3ccncc3)ccc2=O)cc1	i	x	i	x	x	x
Nc1c(-c2nc(-c3cccs3)no2)nnn1-c1cccc(Cl)c1	u	x	i	x	x	x
CS(=O)(=O)c1ncc(N(Cc2ccco2)Cc2cccs2)c(C(=O)Nc2ccccc2F)n1	i	x	i	x	x	x
Cc1ccc(C(C)C)c(OCC(O)CN(C)Cc2ccccc2)c1 (configuration not stated)	i	u	i	u	21µM*	u
Cc1ccc2sc(N3CCN(C(=O)c4ccc([N+](=O)[O-])o4)CC3)nc2c1C	i	-9%	i	u	2%	1%
CCCOc1ccc(C(=O)NNC(=S)NC(=O)c2ccco2)cc1	i	23µM*	9.2µM*	4%	-5%	u
C(=C\c1ccccc1)/CN1CCN(C(c2nnnn2Cc2ccccc2)C2CC2)CC1 (configuration not stated)	u	u	i	x	x	18µM*
O=C(COc1ccc2ccccc2c1Br)NC(=S)Nc1cccc(CO)c1	i	u	i	u	2.9µM*	u
O=C1OCCN1C(=O)[C@H]1[C@H](c2ccc(F)cc2)C(c2ccc(F)cc2)=NN1c1ccccc1	i	-16%	i	5.8µM*	18µM*	-13%
C=C(C)C(=O)N1CC2(CC(c3cccc(NC(=O)/C(C)=C\C)c3)=NO2)C[C@H]1C(N)=O (some centres not stated)	i	1%	i	-2%	-3%	4%
CC1N=C2c3ccccc3N=C(SCC(=O)NCCc3ccc(Cl)cc3)N2C1=O (configuration not stated)	i	x	i	x	x	x
CCCn1cnnc1CNC(=O)[C@H]1O[C@@H](n2ccc(=O)[nH]c2=O)[C@H](O)[C@@H]1O	18µM*	1%	i	x	x	-3%
CC(C)N(C)C1=CC(=O)C(N(C)C(C)C)=CC1=O	u	2%	i	-1%	26%	-5%
COc1ccc(OC)c(CN2CCN(C(=O)c3cccc(S(=O)(=O)Nc4ccc(F)cc4)c3)CC2)c1	15µM*	-7%	u	6%	-4%	1%
